According to PubChem BioAssay (EPA / NIEHS):
Activity calls are given as the source filed them. How the source made its calls: active means hit-call score of the fitted dose curve at least 0.9, where 1 is the maximum; inactive means score below 0.9.

experiment: Tanguay_ZF_120hpf_MORT: Oregon State University Tanguay Lab 120 Hour Post-fertilization zebrafish Assay for Mortality (AID 2284399)
Procedure: Tanguay_ZF_120hpf is a whole embryo, multiplexed endpoint assay using zebrafish larvae exposed for 120 hours post fertilization on a 96-well plate.Tanguay_ZF_120hpf_MORT is one of one assay component(s) measured or calculated from the Tanguay_ZF_120hpf assay. It is designed to make measurements of zebrafish development as detected with brightfield microscopy of developing zebrafish embryos.Data from the assay component Tanguay_ZF_120hpf_MORT was analyzed into 1 assay endpoints. This assay endpoint, Tanguay_ZF_120hpf_MORT, was analyzed in the positive analysis fitting direction relative to DMSO as the negative control and baseline of activity. Using a type of viability reporter, gain-of-signal activity can be used to understand changes in developmentals as they relate to the whole embryo. To generalize the intended target to other relatable targets, this assay endpoint is annotated to the zebrafish development intended target family, where the subfamily is embryonic mortality.
Zebrafish husbandry: Tropical 5D wild-type adult zebrafish were housed in at an approximate density of 1000 per 100 gallon tank at the Sinnhuber Aquatic Research Laboratory, Oregon State University, Corvallis, OR. Each tank was kept at standard laboratory conditions of 28C on a 14-h light/10-h dark photoperiod in fish water consisting of reverse osmosis water supplemented with a commercially available salt (Instant Ocean). Spawning funnels were placed into the tanks the night prior, and embryos were collected and staged. To increase bioavailability, the chorion was enzymatically removed using pronase (63.6mg/ml, >/= 3.5U/mg, Sigma-Aldrich: P5147) at 4 hours post fertilization (hpf) using a custom automated dechorionator.Chemical exposures: Six hpf dechorionated embryos were placed 1 embryo per well in a 96-well plate prefilled with 90 ul of EM using automated embryo placement systems (AEPS). Ten microliters of each row of dilution plate 2 was added to 2 exposure plates. The final DMSO concentration used was 0.64% (vol/vol). Thirty-two embryos were also exposed to 5uM trimethyltin chloride (positive control). Plates were sealed to prevent evaporation and foil covered to reduce light exposure and kept in a 28C incubator. Embryos were statically exposed until 120 hpf. At 24 hpf, embryos were assessed for photomotor response using a custom photomotor response analysis tool (PRAT) and for developmental toxicity endpoints (MO24: mortality at 24 hpf, DP: developmental progression, SM: spontaneous movement, and NC: notochord distortion). At 120 hpf, locomotor activity was measured using Viewpoint Zebralab and assessed for 13 endpoints. Zebrafish acquisition and analysis program (ZAAP), a custom program designed to inventory, acquire, and manage zebrafish data, was used to collect developmental endpoints as either present or absent (i.e., binary responses were recorded). If mortality occurred for an embryo (at either 24 or 120 hpf), the non-mortality endpoints were not measured.

Structure (SMILES) | outcome | AC50
O=S(=O)(F)C(F)(F)C(F)(F)C(F)(F)C(F)(F)C(F)(F)C(F)(F)C(F)(F)C(F)(F)F | inactive | 
COC(=O)C(F)(F)C(F)(F)OC(F)(C(F)(F)F)C(F)(F)OC(F)=C(F)F (centres undefined) |  | 22.2 µM (active)
OCC(F)(F)OC(F)(F)C(F)(F)OC(F)(F)C(F)(F)OC(F)(F)CO |  | 57.6 µM (active)
OCC(F)(F)OC(F)(F)C(F)(F)OC(F)(F)C(F)(F)OC(F)(F)F | inactive | 
NC(=O)C(F)(F)C(F)(F)F | inactive | 
O=C(O)C(F)(OC(F)(F)C(F)(F)C(F)(F)F)C(F)(F)F (centres undefined) | inactive | 
CC(O)C(F)(F)C(F)(F)F (centres undefined) | inactive | 
C=CC(=O)OCC(F)(F)C(F)F |  | 64 µM (active)
O=C(O)C(F)(F)OC(F)(F)C(F)(F)OC(F)(F)C(=O)O | inactive | 
FC(F)(F)C(F)(C(F)(F)F)C(F)(F)C(F)(F)CC1CO1 (centres undefined) | inactive | 
O=C(O)C(F)(F)C(F)(F)C(=O)O | inactive | 
O=C(O)C(F)(F)OC(F)(F)C(F)(F)OC(F)(F)F | inactive | 
O=C(O)C=CC(F)(C(F)(F)F)C(F)(F)F | inactive | 
OCC(F)(F)OC(F)(F)C(F)(F)OC(F)(F)CO | inactive | 
